The values below come from PubChem BioAssay.

The structures appear in SMILES notation. Calls of active or inactive are those of the source. How the calls were made is not given here.

The target in this assay is Pantothenate synthetase (Mycobacterium tuberculosis (strain ATCC 25618 / H37Rv)) (UniProt P9WIL5). Briefly: Recombinant Mtb pantothenate synthetase (PanC) inhibitors, coupled enzyme, confirmatory (AID 375).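 Further: 0% = full reaction with vehicle and 100% = no enzyme background.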 Particulars: coupled enzyme assay; at 10 µM, stronger effect = higher value.
Sequence of Pantothenate synthetase (Mycobacterium tuberculosis (strain ATCC 25618 / H37Rv)) (P9WIL5 whole entry, looked up): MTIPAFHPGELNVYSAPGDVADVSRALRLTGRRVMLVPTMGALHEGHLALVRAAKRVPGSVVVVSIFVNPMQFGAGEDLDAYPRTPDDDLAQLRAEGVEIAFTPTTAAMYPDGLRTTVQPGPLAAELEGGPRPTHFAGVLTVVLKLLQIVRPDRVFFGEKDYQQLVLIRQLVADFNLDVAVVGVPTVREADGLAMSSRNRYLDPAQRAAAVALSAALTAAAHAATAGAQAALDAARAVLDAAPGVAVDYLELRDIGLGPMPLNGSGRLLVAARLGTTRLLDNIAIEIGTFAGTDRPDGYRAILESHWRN
The inhibition is the percentage by which the read-out fell short of the control. Take `O=c1[nH]c(=O)n(C2CCCCCC2)c(O)c1C=NCc1ccc(F)cc1`: the inhibition was 4% (inactive). The value for `Cc1ccc2[nH]c3c(c2c1)CCc1cn[nH]c1-3` was 0% (inactive). The value for `C=CCn1c(=O)/c(=C/c2ccc(O)cc2)s/c1=C(/C#N)c1nnc2n1CCCCC2` was 0% (inactive). The value for `COc1ccc(C(=O)Nc2cccc(-c3nc4ncccc4o3)c2C)cc1OC` was 2% (inactive); that for `CCOC(=O)C1C2C=CC3(CN(Cc4ccco4)C(=O)C13)O2` (centres undefined) was 0% (inactive). As for `CCOC(=O)c1ccc(NCc2nc3ccccc3[nH]2)cc1`, the inhibition is 4% (inactive). The value for `CCn1c(SCC(=O)Nc2cc(C)on2)nc2sc3c(c2c1=O)CCCC3` was 0% (inactive). The value for `CC(C)(C)N(Cc1cc2ccccc2[nH]c1=O)C(=O)C1CCCCC1` was 3% (inactive); that for `COc1cccc(N2CCN(CC(=O)c3c[nH]c4ccc(OC)cc34)CC2C)c1` (centres undefined) was 2% (inactive). The figure for `CCc1ccc(Nc2cc(=O)n(C3CCCCC3)c(=O)[nH]2)cc1` is 0% (inactive); for `Cc1ccc(NC(=O)CSc2nnc(NC(=O)CN3CCOCC3)s2)cc1` it is 5% (inactive); for `O=C(Nc1nnc(C2CCCCC2)s1)c1cccs1` it is 8% (inactive). `CN1C(=O)C(O)(CC(=O)c2ccc3c(c2)OCO3)c2ccccc21` (centres undefined): the inhibition is 0% (inactive). The value for `Cc1cccc(N2CCN(C(=O)CCn3c(=S)[nH]c4cc5c(cc4c3=O)OCO5)CC2C)c1` (centres undefined) was 9% (inactive); that for `Cn1nnnc1SCC(=O)Nc1ccccc1C(=O)NCc1ccccc1` was 0% (inactive); that for `O=C(NC1CCCc2ccccc21)C1CCN(c2nnc(-n3cccc3)s2)CC1` (centres undefined) was 0% (inactive). Consider `Cc1ccc(C)c(C(=O)NC2CC(C)(C)NC(C)(C)C2)c1`, for which the inhibition was 0% (inactive). The value for `Cc1cc(OCC(=O)N2CCOCC2)cc2oc(=O)c3ccccc3c12` was 0% (inactive). The value for `CCOC(=O)c1c(NC(=O)CSc2nnc(-c3cccnc3)o2)sc(C)c1C` was 4% (inactive). Consider `O=C(Nc1ccc2c(c1)OCO2)c1cc2ncc(Br)cn2n1`, for which the inhibition is 3% (inactive). For `CC(=O)N1CCC2(CC1)CC(=O)c1cc(OCC(=O)NCc3ccc(C)cc3)ccc1O2`, the inhibition was 3% (inactive).

Regarding `CCOc1ccc(OCC)c(NC(=O)C2CCN(S(=O)(=O)c3cnc[nH]3)CC2)c1`, the inhibition is 4% (inactive). The figure for `Cc1cccc(NC(=O)CCn2ccnc2C)c1` is 0% (inactive). The figure for `COC(=O)c1ccccc1NC(=O)CSc1nc2c(c(=O)n(C)c(=O)n2C)n1C` is 3% (inactive); for `O=C(COC(=O)c1ccc(S(=O)(=O)Nc2ccccc2)cc1)NCCN1C(=O)CSC1=O` it is 0% (inactive). On to `Cc1cccnc1-n1c(CCN2C(=O)c3ccccc3C2=O)nc2ccccc2c1=O`, for which the inhibition is 9% (inactive). The value for `CCc1nnc(NC(=O)C2CCN(c3nccc(C)n3)CC2)s1` was 8% (inactive). The value for `CCCNS(=O)(=O)c1ccc(OCC(=O)NCc2ccc3c(c2)OCO3)cc1` was 2% (inactive); that for `COc1ccccc1NS(=O)(=O)c1ccc(OC)c(OC)c1` was 8% (inactive). As for `COc1ccccc1N1CCN(CC(O)c2ccc3cc[nH]c3c2)CC1` (centres undefined), the inhibition was 5% (inactive). The figure for `CCn1c(SCC(=O)c2ccc(F)cc2)nnc1-c1ccoc1C` is 4% (inactive). The value for `COc1ccccc1NC(=O)NC1(C(=O)N2CCC(O)CC2)CCCCC1` was 0% (inactive); that for `Cc1cc(C(C)(C)C)cc(C)c1CC1=NCCN1` was 0% (inactive).

Consider `COc1ccc(OCC(=O)N2CCN(C(=O)Cc3ccccc3)CC2)cc1`, for which the inhibition was 0% (inactive).

`O=c1c2[nH]c3ccccc3c2ncn1CCCn1ccnc1`: the inhibition was 0% (inactive). The figure for `CCN1CCN(S(=O)(=O)c2ccc(S(=O)(=O)N(CC)Cc3ccccc3)cc2)CC1` is 7% (inactive); for `CCOc1cccc(OCCOCCN2CCCC2)c1` it is 8% (inactive); for `CCOCCCn1c(=S)[nH]c2cc3c(cc2c1=O)OCO3` it is 0% (inactive). Regarding `CC1=C(n2nnc3ccccc32)C(c2ccccc2)C(C#N)=C(N)O1` (centres undefined), the inhibition was 5% (inactive).
